Measurements published in ChEMBL document CHEMBL3433997, “St. Jude Leishmania screening dataset” (2016).

Target: Solute carrier family 2, facilitated glucose transporter member 1 (Homo sapiens) (UniProt P11166)
Experiment: ST_JUDE_LEISH: Cytotoxicity at 2uM final concentration against transgenic Leishmania Mexicana promastigotes LmGLUT1 that are glucose transport deficient and complemented with the human glucose transporter GLUT1. Activity is measured by DNA content using SYBR green in vitro
Assay type: functional

Chain of Solute carrier family 2, facilitated glucose transporter member 1 (Homo sapiens) (P11166 whole entry): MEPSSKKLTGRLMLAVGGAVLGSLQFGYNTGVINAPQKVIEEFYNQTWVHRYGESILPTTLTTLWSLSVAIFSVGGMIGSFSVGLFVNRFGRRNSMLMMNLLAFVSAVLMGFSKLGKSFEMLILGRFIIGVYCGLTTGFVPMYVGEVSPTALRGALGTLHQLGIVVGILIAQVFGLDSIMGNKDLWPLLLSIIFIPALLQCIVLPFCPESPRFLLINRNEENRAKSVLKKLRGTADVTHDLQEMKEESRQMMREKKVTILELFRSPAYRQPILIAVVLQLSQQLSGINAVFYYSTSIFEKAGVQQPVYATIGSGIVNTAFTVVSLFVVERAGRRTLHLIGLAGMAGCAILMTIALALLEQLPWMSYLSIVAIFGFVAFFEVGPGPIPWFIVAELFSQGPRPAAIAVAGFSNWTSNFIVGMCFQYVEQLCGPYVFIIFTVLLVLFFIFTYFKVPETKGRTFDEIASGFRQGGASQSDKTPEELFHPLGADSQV

| Structure (SMILES) | inhibition |
| --- | --- |
| CS(=O)(=O)CCCNCc1ccc(-c2cc3c(Nc4ccc(OCc5ccccc5)cc4)ncnc3cn2)o1 | 2.89% |
| O=S(=O)(Nc1cccc(CCN2CCC(N3CCCCC3)CC2)c1)c1ccc(-c2ccccc2)cc1 | 3.35% |
| CC1CN(Cc2cccc(-c3ccc(-c4nc5ccccc5[nH]4)cc3)c2)CC(C)O1 (stereo not given) | 3.06% |
| CCC[C@@H]([C@@H](CC(C)C)C(=O)N[C@@H](CCCCNC(=O)OCc1ccccc1)C(=O)Nc1ncccn1)N(O)C=O | 19.1% |
| NC(=O)c1cccc(Nc2nccc(Nc3ccc4[nH]c(-c5ccccc5)cc4c3)n2)c1 | -0.28% |
| O=C1COc2ccc(CNC3CCC(O)(CCc4ccnc5cc6c(cc45)OCCO6)CC3)nc2N1 (stereo not given) | 3.59% |
| O=C(N[C@H]1CCCC[C@H]1C(=O)O)c1ccccc1 | 0.5% |
| CCN(CC)c1ccc(C(=O)Cn2ccc(=N)cc2)cc1 | 1.35% |
| CC(=O)/N=C1\N=C(NC(C)=O)NC(C)(C)N1OCCCOc1ccc(Cl)c(Cl)c1 | 1.53% |
| COc1cc(Nc2nccc(Nc3ccc4c(C)n[nH]c4c3)n2)cc2ccccc12 | 5.04% |
| COc1ccc(NC(=O)Nc2ccc(-c3ccccc3)cc2)cc1Cn1nc(Cl)c(N2CCCNCC2)cc1=O | 0.73% |
| CN1CCN(CC2(Nc3nccc(NCCc4cn(C)c5ccccc45)n3)CCCCC2)CC1 | 0.99% |
| FC(F)(F)c1ccc2[nH]c(-c3cccc(-c4ccc(CNCCc5ccncc5)cc4)c3)nc2c1 | 1.9% |
| NC1=NC(c2ccccc2)N(OCc2ccccc2)C(N)=N1 (stereo not given) | 0.52% |
| COc1cc2nc(N3CCC(CNC(=O)c4cc5ccccc5s4)CC3)nc(N)c2cc1OC | 11.8% |
| Cc1ccc2c(Cl)c(C(=O)N3CCCc4ccccc43)sc2c1 | 5.28% |
| C[C@@H](COc1ccccc1)NCC(O)c1ccc([N+](=O)[O-])c(OCc2ccccc2)c1 (stereo not given in full) | 0.54% |
| CCN(CC)CCCOC(=O)c1ccc2c(c1)-c1ccc(C(=O)OCCCN(CC)CC)c3cccc-2c13 | 6.8% |
| CS(=O)(=O)NCCCNCc1ccc(-c2ccc(-c3nc4cc(F)ccc4[nH]3)cc2)cc1 | 7.49% |
| O=C(Nc1ccccc1)N(Cc1ccc(-c2ccc(CNC3CCCC3)cc2)cc1)C1CCN(Cc2ccccc2)CC1 | 4.17% |

| Structure (SMILES) | inhibition |
| --- | --- |
| Cc1noc(C)c1-c1cccc(CNCc2cccc(-c3ccc(-c4nc5cc(C(F)(F)F)ccc5[nH]4)s3)c2)c1 | 0.65% |
| CCCNCc1ccc(-c2ccc(CN(Cc3ccc4c(c3)OCO4)C(=O)[C@H]3CCCO3)cc2)nc1 | 13.6% |
| CN(C)Cc1c(O)ccc2[nH]c(-c3cccc(F)c3)nc12 | 2.87% |
| CCn1c(-c2nonc2N)nc2cnc(Oc3cccc(NC(=O)c4ccc(OCCN5CCCCC5)cc4)c3)cc21 | 17.2% |
| CCN(CC)CCN(Cc1ccc(-c2ccc(C(F)(F)F)cc2)cc1)C(=O)Cn1c(CCc2cccc(F)c2F)nc(=O)c2cc(F)ccc21 | 4.48% |
| CCOc1cc(-c2nnc3[nH]c(=O)n(C)c(=O)c3n2)ccc1OC(C)C | 2.56% |
| CCCCN(CCCC)/C(=N/c1cccc(Cl)c1Cl)Nc1ccc(C#N)cc1O | 3.21% |
| O=C(CNc1ccncc1)c1c[nH]c2ccccc12 | 0.52% |
| COc1ccc2nccc(N3CCC(NCCNCc4ccc5c(n4)NC(=O)CS5)C3)c2n1 (stereo not given) | 3.26% |
| O=c1c2ccccc2[nH]c2nc3ccccc3c(Nc3ccccc3)c12 | 10.2% |
| CN(C)CCCOc1ccc(CN2CC[C@H](NC(=O)c3ccc(Cl)c(Cl)c3)C2)cc1Br | 3.8% |
| Cc1c(CCc2cccc(F)c2F)[nH]c2ccccc2c1=O | -0.2% |
| CCc1nonc1NC(=O)c1oc2c(C)c(C)ccc2c1C | 7.09% |
| CC(C)c1cccc(OCC2CCN(c3ncc(C(=O)Nc4ccccc4)cc3Cl)CC2)c1 | 2.96% |
| C=CCOC(=O)N1CCC(CNCc2cccc(-c3ccc(-c4nc5cccc(C)c5[nH]4)s3)c2)C1 (stereo not given) | -0.28% |
| O=[N+]([O-])c1ccc(Nc2nc(N/N=C/c3ccc(-c4ccc([N+](=O)[O-])cc4)o3)nc(Nc3ccccc3)n2)cc1 | 0.17% |
| CCCNCc1ccc(-c2ccc(CN(Cc3cccs3)C(=O)C3CCN(C)CC3)cc2)nc1 | 2.14% |
| O=C(Nc1cccc(CN2CCN(C(=O)c3ccccc3)CC2)c1)c1ccco1 | 3.67% |
| CC(=O)Oc1c(C2CCN(CCCCNC(=O)c3ccc(-c4ccc(C#N)cc4)cc3)CC2)ccc2c1CCCC2 | 0.47% |
| COc1ccc2nccc(N3CCC(SCCNCc4ccc5c(n4)NC(=O)CO5)C3)c2n1 (stereo not given) | 0.4% |

Target: Hexose transporter 1 (Plasmodium falciparum) (UniProt O97467)
Experiment: ST_JUDE_LEISH: Cytotoxicity at 2uM final concentration against transgenic Leishmania Mexicana promastigotes LmPfHT that are glucose transport deficient and complemented with the Plasmodium falciparum hexose transporter. Activity is measured by DNA content using SYBR green in vitro
Assay type: functional

| Structure (SMILES) | inhibition |
| --- | --- |
| CS(=O)(=O)CCCNCc1ccc(-c2cc3c(Nc4ccc(OCc5ccccc5)cc4)ncnc3cn2)o1 | 2.8% |
| O=S(=O)(Nc1cccc(CCN2CCC(N3CCCCC3)CC2)c1)c1ccc(-c2ccccc2)cc1 | 5.01% |
| CC1CN(Cc2cccc(-c3ccc(-c4nc5ccccc5[nH]4)cc3)c2)CC(C)O1 (stereo not given) | 4.42% |
| CCC[C@@H]([C@@H](CC(C)C)C(=O)N[C@@H](CCCCNC(=O)OCc1ccccc1)C(=O)Nc1ncccn1)N(O)C=O | 21.5% |
| NC(=O)c1cccc(Nc2nccc(Nc3ccc4[nH]c(-c5ccccc5)cc4c3)n2)c1 | 0.57% |
| O=C1COc2ccc(CNC3CCC(O)(CCc4ccnc5cc6c(cc45)OCCO6)CC3)nc2N1 (stereo not given) | 3.14% |
| O=C(N[C@H]1CCCC[C@H]1C(=O)O)c1ccccc1 | 1.61% |
| CCN(CC)c1ccc(C(=O)Cn2ccc(=N)cc2)cc1 | -0.06% |
| CC(=O)/N=C1\N=C(NC(C)=O)NC(C)(C)N1OCCCOc1ccc(Cl)c(Cl)c1 | 1.27% |
| COc1cc(Nc2nccc(Nc3ccc4c(C)n[nH]c4c3)n2)cc2ccccc12 | 2.79% |
| COc1ccc(NC(=O)Nc2ccc(-c3ccccc3)cc2)cc1Cn1nc(Cl)c(N2CCCNCC2)cc1=O | 0.83% |
| CN1CCN(CC2(Nc3nccc(NCCc4cn(C)c5ccccc45)n3)CCCCC2)CC1 | 1.78% |
| FC(F)(F)c1ccc2[nH]c(-c3cccc(-c4ccc(CNCCc5ccncc5)cc4)c3)nc2c1 | 0.52% |
| NC1=NC(c2ccccc2)N(OCc2ccccc2)C(N)=N1 (stereo not given) | 0.08% |
| COc1cc2nc(N3CCC(CNC(=O)c4cc5ccccc5s4)CC3)nc(N)c2cc1OC | 11% |
| Cc1ccc2c(Cl)c(C(=O)N3CCCc4ccccc43)sc2c1 | 3.86% |
| C[C@@H](COc1ccccc1)NCC(O)c1ccc([N+](=O)[O-])c(OCc2ccccc2)c1 (stereo not given in full) | 0.96% |
| CCN(CC)CCCOC(=O)c1ccc2c(c1)-c1ccc(C(=O)OCCCN(CC)CC)c3cccc-2c13 | 3.93% |
| CS(=O)(=O)NCCCNCc1ccc(-c2ccc(-c3nc4cc(F)ccc4[nH]3)cc2)cc1 | 4.28% |
| O=C(Nc1ccccc1)N(Cc1ccc(-c2ccc(CNC3CCCC3)cc2)cc1)C1CCN(Cc2ccccc2)CC1 | 3.43% |

| Structure (SMILES) | inhibition |
| --- | --- |
| Cc1noc(C)c1-c1cccc(CNCc2cccc(-c3ccc(-c4nc5cc(C(F)(F)F)ccc5[nH]4)s3)c2)c1 | 7.93% |
| CCCNCc1ccc(-c2ccc(CN(Cc3ccc4c(c3)OCO4)C(=O)[C@H]3CCCO3)cc2)nc1 | 10.6% |
| CN(C)Cc1c(O)ccc2[nH]c(-c3cccc(F)c3)nc12 | 2.53% |
| CCn1c(-c2nonc2N)nc2cnc(Oc3cccc(NC(=O)c4ccc(OCCN5CCCCC5)cc4)c3)cc21 | 28.1% |
| CCN(CC)CCN(Cc1ccc(-c2ccc(C(F)(F)F)cc2)cc1)C(=O)Cn1c(CCc2cccc(F)c2F)nc(=O)c2cc(F)ccc21 | 2.96% |
| CCOc1cc(-c2nnc3[nH]c(=O)n(C)c(=O)c3n2)ccc1OC(C)C | 2.55% |
| CCCCN(CCCC)/C(=N/c1cccc(Cl)c1Cl)Nc1ccc(C#N)cc1O | 2.13% |
| O=C(CNc1ccncc1)c1c[nH]c2ccccc12 | 2.3% |
| COc1ccc2nccc(N3CCC(NCCNCc4ccc5c(n4)NC(=O)CS5)C3)c2n1 (stereo not given) | 4.23% |
| O=c1c2ccccc2[nH]c2nc3ccccc3c(Nc3ccccc3)c12 | 12.5% |
| CN(C)CCCOc1ccc(CN2CC[C@H](NC(=O)c3ccc(Cl)c(Cl)c3)C2)cc1Br | 0.94% |
| Cc1c(CCc2cccc(F)c2F)[nH]c2ccccc2c1=O | 5.03% |
| CCc1nonc1NC(=O)c1oc2c(C)c(C)ccc2c1C | 5.3% |
| CC(C)c1cccc(OCC2CCN(c3ncc(C(=O)Nc4ccccc4)cc3Cl)CC2)c1 | 1.07% |
| C=CCOC(=O)N1CCC(CNCc2cccc(-c3ccc(-c4nc5cccc(C)c5[nH]4)s3)c2)C1 (stereo not given) | -0.37% |
| O=[N+]([O-])c1ccc(Nc2nc(N/N=C/c3ccc(-c4ccc([N+](=O)[O-])cc4)o3)nc(Nc3ccccc3)n2)cc1 | -3.33% |
| CCCNCc1ccc(-c2ccc(CN(Cc3cccs3)C(=O)C3CCN(C)CC3)cc2)nc1 | 0.83% |
| O=C(Nc1cccc(CN2CCN(C(=O)c3ccccc3)CC2)c1)c1ccco1 | 3.78% |
| CC(=O)Oc1c(C2CCN(CCCCNC(=O)c3ccc(-c4ccc(C#N)cc4)cc3)CC2)ccc2c1CCCC2 | 1.16% |
| COc1ccc2nccc(N3CCC(SCCNCc4ccc5c(n4)NC(=O)CO5)C3)c2n1 (stereo not given) | 2.93% |
